# Laboratory results published in PubChem BioAssay (NCATS).
# Records with an inconclusive call do not appear. Where a call stands in place of a potency, no number is given. Calls of active or inactive are those of the source. Unless noted, calls come from the whole dose curve; as a rule, active = well fitted curve in the direction sought with a large enough effect; inconclusive = small, poorly fitted or top-dose-only effect, or another doubt; inactive = no such curve, though single readings can be large; an effect the other way counts as inactive or inconclusive.
# Columns and labels:
# [1] = Nrf2 qHTS screen for inhibitors: Validation (AID 493153); conditions: Potency: luciferase luminescence; viability change: measured here: cytotoxicity max response
# In short: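 A549 cells carrying ARE-firefly luciferase reporter, 5000 cells/well in 5% FBS OPTI-MEM, treated with compound over a concentration series for 18-24 h at 37 C. Luciferase luminescence gave Nrf2 activity; CellTiter-Fluor fluorescence gave viability.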
# [2] = qHTS for Inhibitors of Cell Surface uPA Generation: Validation Assay (AID 493164)
# In short: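 RAW 264.7 cells (4000/well) were plated overnight, then exposed for 18 h at 37 C, 5% CO2 to compounds in a 7-point 1:5 titration (2.45 nM–38.3 uM final). Intracellular ATP was read by ATP-Lite luminescence.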
# [3] = target: Galactokinase (Homo sapiens) (UniProt P51570); assay: qHTS Validation Assay for Inhibitors of Human Galactokinase (GALK) (AID 493189)
# In short: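 GALK (5 nM) with 35 uM ATP and 100 uM galactose in HEPES pH8.0, MgCl2, NaCl, DTT, BSA; 1 h at room temperature. Residual ATP read by Kinase-Glo Plus luminescence after 10 min.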
# [4] = target: Peptidyl-prolyl cis-trans isomerase NIMA-interacting 1 (Homo sapiens) (UniProt Q13526); assay: qHTS Validation Assay to Find Inhibitors of Pin1 (AID 504536; active = well fitted inhibition curve with a large enough effect in the polarisation, with a control signal flat, not every such curve was filed as active; the % refers to the polarisation)
# In short: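 Fluorescence polarization competition: compounds (titration) displace HiFluor-488-labeled Pin1-1b peptide from Pin1 (0.3 uM final) in pH 7.5 HEPES buffer with DTT, 10 min at room temperature; %Activity normalized to no-enzyme wells, curves fitted.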
# [5] = target: Phosphoglycerate kinase, glycosomal (Trypanosoma brucei brucei) (UniProt P07378); assay: qHTS Validation Assay to Find Inhibitors of Phosphoglycerate Kinase (AID 504547)
# In short: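 PGK activity was coupled to GAPDH (100nM final), which generates the unstable substrate 1,3-bisphosphoglycerate in-well. Reactions ran 60 minutes at room temperature in 100mM TEA pH 7.6, 5mM MgCl2, 0.01% Tween-20, then Kinase-Glo Plus luminescence was read.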
# [6] = target: phosphoglycerate mutase (Leishmania major) (UniProt Q4Q090); assay: qHTS Validation Assay to Find Inhibitors of Phosphoglycerate Mutase (AID 504548); note: series mostly up to about 58 µM
# In short: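 Luminescent end-point read-out via Kinase-GloPlus after a 10-minute development. Reaction: 1.25nM Leishmania major PGAM with substrate and compound, 45 minutes at room temperature in TEA buffer (pH 7.6) with MgCl2 and Tween-20.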
# [7] = Inducers of the Endoplasmic Reticulum Stress Response (ERSR) in human glioma: Validation (AID 504836)
# In short: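 Stably transfected U87-MG glioma cells carrying a GRP78-based luciferase sensor; 16 h compound incubation. Luminescence end-point read 10 min after Bright-Glo addition at room temperature.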
# [8] = target: Ubiquitin carboxyl-terminal hydrolase 1 (Homo sapiens) (UniProt O94782); assay: Inhibitors of USP1/UAF1: Pilot qHTS (AID 504865);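 note: rhodamine fluorescence freed from ubiquitin-rhodamine substrate followed over time; top concentration of the series differs between compounds; nearly all actives have a fitted effect of over 35% in size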
# In short: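 USP1/UAF1 complex (1nM) preincubated with compound 15 min at room temperature, then Ub-Rho substrate (150nM final) added. Fluorescence read kinetically at 480/540 nm, 6 reads every 60 seconds. Buffer: 50mM HEPES pH 7.8, 0.5mM EDTA, 0.1 mg/ml BSA, 1mM TCEP, 0.01% Tween-20.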
# [9] = qHTS for Inhibitors of ATXN expression: Validation of Cytotoxic Assay (AID 588349)
# In short: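 HEK293 cells treated with titrated compound for 72 hr at 37 degrees C; viability read as intracellular ATP by CellTiter Glo luminescence.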
# [10] = qHTS for Inhibitors of ATXN expression: Validation (AID 588378); note: series mostly up to about 57 µM; nearly all actives have a fitted effect of over 75% in size
# In short: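 Luminescence from an ATXN2-FFLuc reporter in HEK293 cells served as read-out after 24 h compound treatment at 37 degrees C; CellTiter-Fluor fluorescence was recorded first to assess viability.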
# [11] = target: Voltage-gated inwardly rectifying potassium channel KCNH2 (Homo sapiens) (UniProt Q12809); assay: qHTS Assay for Small Molecule Inhibitors of the Human hERG Channel Activity (AID 588834);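 note: top concentration of the series differs between compounds; lower thallium flux fluorescence means stronger hERG block; nearly all actives have a fitted effect of over 50% in size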
# In short: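 U2OS cells transduced with hERG via BacMam (MOI ~100), plated 2000/well, loaded with FluxOR thallium dye, compound ~10 min, then stimulation buffer; fluorescence decrease read kinetically; AC50 from Hill fits.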
# [12] = target: Glutaminase kidney isoform, mitochondrial (Homo sapiens) (UniProt O94925); assay: qHTS for Inhibitors of Glutaminase (GLS): LOPAC Validation (AID 624146);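 note: glutamate product detected by oxidase and peroxidase coupled Amplex red fluorescence gain; series mostly up to about 46 µM; nearly all actives have a fitted effect of over 60% in size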
# In short: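 Compounds were pin-transferred onto hKGA, after which L-glutamine (1 mM solution) and a detection mix of glutamate oxidase, HRP and Amplex Red were added. Initial and 30 min RT fluorescence reads were collected.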
# [13] = qHTS of Trypanosoma Brucei Inhibitors: LOPAC Validation (AID 624147)
# In short: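 Assay buffer: 50 mM TEA pH 7.2, 100 mM KCl, 10 mM MgCl2, 0.05% BSA, 0.01% Tween-20. Pyruvate kinase from T. brucei plus substrate met compound, then ADP (130 uM final). Luminescence was read post 45 min RT.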
# [14] = target: Glucagon-like peptide 1 receptor (Homo sapiens) (UniProt P43220); assay: qHTS of GLP-1 Receptor Agonists: LOPAC Validation (AID 624148);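 note: higher luminescence signal means agonism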
# In short: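 HEK293 cells stably co-expressing GLP-1R and a cAMP-responsive luciferase reporter, plated 12 hours before compound, then incubated 4-6 hr at 37 deg C. Luminescence read 12 min after detection reagent.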
# [15] = qHTS of Nrf2 Activators: LOPAC Validation (AID 624149)
# In short: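 AREc32_Fluc cells, 1000/well in OPTI-MEM with 5% FBS, grown overnight, then exposed to compounds for 24 hr at 37 deg C, 5% CO2. ARE-driven firefly luciferase read by Steady-Glo luminescence after 30 min at RT.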
# [16] = HTS Assay for Allosteric Antagonists of the Human D2 Dopamine Receptor: Hit Validation in HTRF (AID 624455);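 note: stable D1 dopamine receptor cell line scored for blocking the D1 response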
# In short: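 Hit validation in cells stably expressing the D1 dopamine receptor, run in HTRF format. Compounds were tested for their ability to inhibit the D1-mediated response.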
# [17] = target: Arylsulfatase A (Homo sapiens) (UniProt P15289); assay: qHTS screen for enhancers of Arylsulfatase A (ASA1): LOPAC Validation Assay (AID 720538)
# In short: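 SV40-transformed skin fibroblasts from an MLD patient (ASA-I179S) were treated with compounds for 48h at 37 degree C, then lysed with 0.5mM pNCS final substrate for 14h at room temperature; NaOH stop, fluorescence read (Ex=525 nm; Em=598 nm).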
# [18] = qHTS for compounds that reverse cellular toxicity of Amyloid beta (A-beta) peptide in yeast: LOPAC Validation Assay (AID 720559)
# In short: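 Yeast cells expressing toxic A-beta were combined with pinned compounds in growth medium and incubated 48 hr at 30 C. Growth was read as absorbance at 600 nm and normalized to DMSO and to an equimolar FeCl3/clioquinol positive control.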
# Peptidyl-prolyl cis-trans isomerase NIMA-interacting 1 (Homo sapiens), sequence (Q13526 whole entry, looked up): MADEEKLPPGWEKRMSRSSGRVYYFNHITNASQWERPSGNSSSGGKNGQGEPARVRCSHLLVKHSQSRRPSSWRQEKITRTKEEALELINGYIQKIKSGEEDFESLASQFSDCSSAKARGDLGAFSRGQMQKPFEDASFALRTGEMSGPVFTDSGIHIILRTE
# Ubiquitin carboxyl-terminal hydrolase 1 (Homo sapiens), sequence (O94782 whole entry, looked up): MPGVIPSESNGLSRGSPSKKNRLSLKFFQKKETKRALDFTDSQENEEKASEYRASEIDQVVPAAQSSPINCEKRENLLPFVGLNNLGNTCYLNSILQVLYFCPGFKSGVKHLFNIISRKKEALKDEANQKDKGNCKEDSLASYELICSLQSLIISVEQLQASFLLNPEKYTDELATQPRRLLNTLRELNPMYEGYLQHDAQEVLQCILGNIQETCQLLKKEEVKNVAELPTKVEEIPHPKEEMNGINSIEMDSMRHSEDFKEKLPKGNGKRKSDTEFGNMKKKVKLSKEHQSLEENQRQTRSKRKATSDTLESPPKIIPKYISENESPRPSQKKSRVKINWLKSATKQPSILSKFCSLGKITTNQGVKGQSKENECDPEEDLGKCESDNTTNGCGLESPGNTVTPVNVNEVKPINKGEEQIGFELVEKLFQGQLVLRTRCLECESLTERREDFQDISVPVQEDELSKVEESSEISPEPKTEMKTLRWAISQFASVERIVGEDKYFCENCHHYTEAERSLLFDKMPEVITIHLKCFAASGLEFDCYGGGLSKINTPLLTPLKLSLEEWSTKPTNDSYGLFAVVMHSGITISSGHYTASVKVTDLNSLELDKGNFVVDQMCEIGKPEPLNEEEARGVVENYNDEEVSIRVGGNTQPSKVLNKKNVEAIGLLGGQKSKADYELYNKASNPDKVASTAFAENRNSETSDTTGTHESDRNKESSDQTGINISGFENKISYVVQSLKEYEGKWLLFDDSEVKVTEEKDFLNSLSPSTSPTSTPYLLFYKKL
# Phosphoglycerate kinase, glycosomal (Trypanosoma brucei brucei), sequence (P07378 whole entry, looked up): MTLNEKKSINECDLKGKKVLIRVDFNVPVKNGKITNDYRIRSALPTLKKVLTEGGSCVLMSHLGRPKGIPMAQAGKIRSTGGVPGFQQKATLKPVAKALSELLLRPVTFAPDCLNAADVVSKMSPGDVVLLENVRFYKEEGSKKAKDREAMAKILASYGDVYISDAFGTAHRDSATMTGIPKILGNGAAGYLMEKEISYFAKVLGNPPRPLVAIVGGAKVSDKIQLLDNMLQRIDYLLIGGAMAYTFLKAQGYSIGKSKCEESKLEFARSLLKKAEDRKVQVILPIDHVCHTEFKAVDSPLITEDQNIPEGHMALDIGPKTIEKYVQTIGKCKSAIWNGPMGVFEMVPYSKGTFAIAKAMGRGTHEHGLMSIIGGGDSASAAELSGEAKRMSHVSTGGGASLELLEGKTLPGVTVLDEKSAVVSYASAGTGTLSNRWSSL
# Glutaminase kidney isoform, mitochondrial (Homo sapiens), sequence (O94925 whole entry, looked up, canonical isoform): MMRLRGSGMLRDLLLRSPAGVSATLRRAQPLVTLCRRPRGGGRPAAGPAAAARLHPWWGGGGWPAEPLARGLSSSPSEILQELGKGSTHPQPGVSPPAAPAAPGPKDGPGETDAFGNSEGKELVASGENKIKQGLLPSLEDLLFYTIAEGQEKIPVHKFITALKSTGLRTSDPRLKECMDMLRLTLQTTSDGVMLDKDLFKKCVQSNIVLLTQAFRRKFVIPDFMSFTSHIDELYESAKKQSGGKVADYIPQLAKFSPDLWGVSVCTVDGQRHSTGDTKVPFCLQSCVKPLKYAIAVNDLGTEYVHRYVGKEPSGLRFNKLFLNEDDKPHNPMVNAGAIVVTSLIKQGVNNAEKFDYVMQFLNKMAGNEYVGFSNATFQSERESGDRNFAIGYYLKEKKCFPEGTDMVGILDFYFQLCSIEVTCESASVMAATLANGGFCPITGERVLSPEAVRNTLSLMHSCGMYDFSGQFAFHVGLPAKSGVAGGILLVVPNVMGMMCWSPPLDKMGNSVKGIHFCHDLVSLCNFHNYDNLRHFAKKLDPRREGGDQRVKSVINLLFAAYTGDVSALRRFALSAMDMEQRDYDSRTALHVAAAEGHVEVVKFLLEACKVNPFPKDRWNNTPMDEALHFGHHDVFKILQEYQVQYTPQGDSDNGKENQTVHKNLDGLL
# Arylsulfatase A (Homo sapiens), sequence (P15289 whole entry, looked up): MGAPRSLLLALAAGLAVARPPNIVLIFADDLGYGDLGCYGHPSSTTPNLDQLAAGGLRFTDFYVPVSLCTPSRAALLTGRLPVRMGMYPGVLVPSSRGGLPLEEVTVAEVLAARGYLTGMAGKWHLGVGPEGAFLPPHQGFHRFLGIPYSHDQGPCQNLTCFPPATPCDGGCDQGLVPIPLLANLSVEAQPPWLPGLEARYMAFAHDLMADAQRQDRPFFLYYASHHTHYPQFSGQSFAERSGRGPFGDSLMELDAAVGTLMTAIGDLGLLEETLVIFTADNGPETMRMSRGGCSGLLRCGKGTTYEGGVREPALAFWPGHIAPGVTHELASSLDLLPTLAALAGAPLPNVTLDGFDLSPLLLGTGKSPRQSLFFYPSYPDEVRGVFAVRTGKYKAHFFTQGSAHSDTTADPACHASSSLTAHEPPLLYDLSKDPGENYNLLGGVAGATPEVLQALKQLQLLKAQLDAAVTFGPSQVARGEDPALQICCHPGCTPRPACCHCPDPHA
# Glucagon-like peptide 1 receptor (Homo sapiens), sequence (P43220 whole entry, looked up): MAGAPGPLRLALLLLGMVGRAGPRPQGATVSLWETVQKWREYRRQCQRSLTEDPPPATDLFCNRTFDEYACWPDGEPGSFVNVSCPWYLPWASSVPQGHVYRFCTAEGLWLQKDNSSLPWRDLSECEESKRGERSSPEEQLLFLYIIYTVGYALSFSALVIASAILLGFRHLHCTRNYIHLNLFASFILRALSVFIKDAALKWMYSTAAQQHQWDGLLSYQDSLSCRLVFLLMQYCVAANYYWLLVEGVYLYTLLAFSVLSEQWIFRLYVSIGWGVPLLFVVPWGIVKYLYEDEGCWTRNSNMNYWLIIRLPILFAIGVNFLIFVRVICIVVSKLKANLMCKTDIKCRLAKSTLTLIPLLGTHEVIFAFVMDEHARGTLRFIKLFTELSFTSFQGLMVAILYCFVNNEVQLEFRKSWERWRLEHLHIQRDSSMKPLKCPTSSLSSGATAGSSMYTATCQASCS
# phosphoglycerate mutase (Leishmania major), sequence (Q4Q090 1-553): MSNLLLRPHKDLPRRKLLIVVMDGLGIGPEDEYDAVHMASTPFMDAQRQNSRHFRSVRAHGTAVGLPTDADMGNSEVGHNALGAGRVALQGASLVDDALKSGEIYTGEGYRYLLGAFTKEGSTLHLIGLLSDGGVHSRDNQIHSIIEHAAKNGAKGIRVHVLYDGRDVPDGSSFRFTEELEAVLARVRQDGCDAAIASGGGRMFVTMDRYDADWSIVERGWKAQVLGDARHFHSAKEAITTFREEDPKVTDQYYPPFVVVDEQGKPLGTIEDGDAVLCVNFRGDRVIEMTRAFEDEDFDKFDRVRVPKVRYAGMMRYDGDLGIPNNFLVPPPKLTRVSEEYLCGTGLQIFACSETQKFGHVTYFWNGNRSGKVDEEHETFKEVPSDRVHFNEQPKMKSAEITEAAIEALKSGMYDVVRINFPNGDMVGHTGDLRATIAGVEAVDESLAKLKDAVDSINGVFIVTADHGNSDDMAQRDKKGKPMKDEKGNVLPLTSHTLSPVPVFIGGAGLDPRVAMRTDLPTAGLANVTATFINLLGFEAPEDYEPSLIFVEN
# Voltage-gated inwardly rectifying potassium channel KCNH2 (Homo sapiens), sequence (Q12809 whole entry, looked up): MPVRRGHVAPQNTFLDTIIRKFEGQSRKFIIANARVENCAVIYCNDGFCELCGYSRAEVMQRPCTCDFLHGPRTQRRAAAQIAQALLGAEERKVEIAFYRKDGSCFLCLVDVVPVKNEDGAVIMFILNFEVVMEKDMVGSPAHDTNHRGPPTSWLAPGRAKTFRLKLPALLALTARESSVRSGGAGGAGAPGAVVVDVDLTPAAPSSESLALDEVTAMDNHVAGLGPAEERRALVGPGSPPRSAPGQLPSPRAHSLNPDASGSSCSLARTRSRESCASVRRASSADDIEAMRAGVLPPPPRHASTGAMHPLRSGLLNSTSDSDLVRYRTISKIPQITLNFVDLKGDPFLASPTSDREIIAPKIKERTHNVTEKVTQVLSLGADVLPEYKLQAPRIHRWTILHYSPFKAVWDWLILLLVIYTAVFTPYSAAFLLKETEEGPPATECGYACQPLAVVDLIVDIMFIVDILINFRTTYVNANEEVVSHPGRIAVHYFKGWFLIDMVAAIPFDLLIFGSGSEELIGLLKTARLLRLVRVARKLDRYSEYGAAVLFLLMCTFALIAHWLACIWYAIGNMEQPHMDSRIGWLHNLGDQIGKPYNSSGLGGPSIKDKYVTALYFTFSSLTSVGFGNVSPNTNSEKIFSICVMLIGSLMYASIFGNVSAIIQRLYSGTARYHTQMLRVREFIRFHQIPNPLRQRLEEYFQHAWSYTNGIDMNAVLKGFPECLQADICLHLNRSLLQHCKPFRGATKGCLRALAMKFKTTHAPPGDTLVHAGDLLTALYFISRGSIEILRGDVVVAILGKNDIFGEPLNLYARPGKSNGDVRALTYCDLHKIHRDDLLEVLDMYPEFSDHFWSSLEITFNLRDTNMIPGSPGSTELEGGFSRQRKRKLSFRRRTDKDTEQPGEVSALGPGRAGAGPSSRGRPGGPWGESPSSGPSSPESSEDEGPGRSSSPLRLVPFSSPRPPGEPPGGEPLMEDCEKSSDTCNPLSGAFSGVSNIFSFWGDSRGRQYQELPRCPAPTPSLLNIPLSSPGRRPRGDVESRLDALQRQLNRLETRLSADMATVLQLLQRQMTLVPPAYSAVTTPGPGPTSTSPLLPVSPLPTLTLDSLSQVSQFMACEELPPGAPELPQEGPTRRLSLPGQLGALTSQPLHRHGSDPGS
smiles,measurement,setting,value
O=[N+]([O-])c1ccc(O[C@@H]2O[C@H](CO)[C@@H](O)[C@H](O)[C@H]2F)c([N+](=O)[O-])c1,viability change,[1],-9.61%
same,outcome,[2],inactive
same,outcome,[3],inactive
same,Potency,[4],inactive
same,Potency,[5],inactive
same,outcome,[6],inactive
same,outcome,[7],inactive
same,Potency,[8],inactive
same,outcome,[9],inactive
same,Potency,[10],inactive
same,Potency,[11],inactive
same,outcome,[12],inactive
same,outcome,[13],inactive
same,outcome,[14],inactive
same,outcome,[15],inactive
same,outcome,[16],inactive
same,Potency,[17],inactive
same,outcome,[18],inactive
